# Data as given in the supplement of paper PMC8728848.
# This excerpt belongs to a sample that is enriched for the strongest signals.
# What was measured:
# Assay in all cases: glycan array binding signal (z-score within array); higher = stronger binding
# Settings in all cases: glycan notation: IUPAC condensed, linker removed
# [1] = molecular target: Fuc(a1-2)Gal(b1-3)GlcNAc(b1-3)Gal(b1-4)Glc
# Summary of the method: (§1)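 Glycan array binding is given as a within-array Z-score, which can be read as non-binding when negative. The arrays, 3228 of them, came from the Consortium for Functional Glycomics database and were retained only where the protein sequence was available. Z-scores were averaged across arrays of the same protein sequence at different concentrations or buffers and across linkers.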
# [2] = molecular target: Fuc(a1-2)Gal(b1-3)GlcNAc(b1-3)[Gal(b1-4)GlcNAc(b1-6)]Gal(b1-4)Glc
# Summary of the method: as §1
# [3] = molecular target: Fuc(a1-2)Gal(b1-4)GlcNAc(b1-2)[Fuc(a1-2)Gal(b1-4)GlcNAc(b1-4)]Man(a1-3)[Fuc(a1-2)Gal(b1-4)GlcNAc(b1-2)Man(a1-6)]Man(b1-4)GlcNAc(b1-4)GlcNAc
# Summary of the method: as §1
# [4] = molecular target: Fuc(a1-2)Gal6S(b1-4)Glc6S
# Summary of the method: as §1
# Fuc(a1-2)[Gal(a1-3)]Gal = molecular target: Fuc(a1-2)[Gal(a1-3)]Gal
# Summary of the method: as §1
# [5] = molecular target: Fuc(a1-2)[Gal(a1-3)]Gal(b1-3)GlcNAc
# Summary of the method: as §1
# [6] = molecular target: Fuc(a1-2)[GalNAc(a1-3)]Gal(b1-4)GlcNAc
# Summary of the method: as §1
# [7] = molecular target: Fuc(a1-2)[GalNAc(a1-3)]Gal(b1-4)GlcNAc(b1-3)GalNAc
# Summary of the method: as §1
# [8] = molecular target: Fuc(a1-2)[GalNAc(b1-3)]Gal
# Summary of the method: as §1
# [9] = molecular target: Fuc(a1-3)[Gal(b1-4)]GlcNAc(b1-4)Gal(b1-4)[Fuc(a1-3)]GlcNAc
# Summary of the method: as §1
# [10] = molecular target: Fuc(a1-3)[Gal(b1-4)]GlcNAc6S
# Summary of the method: as §1
# [11] = molecular target: Fuc(a1-3)[Gal3S(b1-4)]GlcNAc6S
# Summary of the method: as §1
# [12] = molecular target: Gal(a1-3)Gal(b1-3)[Fuc(a1-4)]GlcNAc(b1-2)Man(a1-3)[Gal(a1-3)Gal(b1-3)[Fuc(a1-4)]GlcNAc(b1-2)Man(a1-6)]Man(b1-4)GlcNAc(b1-4)GlcNAc
# Summary of the method: as §1
# Gal(a1-3)Gal(b1-4)GlcNAc = molecular target: Gal(a1-3)Gal(b1-4)GlcNAc
# Summary of the method: as §1
# [13] = molecular target: Gal(b1-3)GlcNAc(b1-3)Gal(b1-4)[Fuc(a1-3)]GlcNAc(b1-6)[Gal(b1-3)GlcNAc(b1-3)]Gal(b1-4)Glc
# Summary of the method: as §1
# [14] = molecular target: Gal(b1-3)[Neu5Ac(b2-6)]GalNAc
# Summary of the method: as §1
# [15] = molecular target: Gal(b1-4)GlcNAc(b1-2)Man(a1-3)[Gal(b1-4)GlcNAc(b1-2)Man(a1-6)]Man(b1-4)GlcNAc(b1-4)GlcNAc
# Summary of the method: as §1
# [16] = molecular target: Gal(b1-4)GlcNAc(b1-3)Gal(b1-4)GlcNAc(b1-2)Man(a1-3)[Gal(b1-4)GlcNAc(b1-3)Gal(b1-4)GlcNAc(b1-2)Man(a1-6)]Man(b1-4)GlcNAc(b1-4)[Fuc(a1-6)]GlcNAc
# Summary of the method: as §1
# [17] = molecular target: Gal(b1-4)GlcNAc(b1-6)[Gal(b1-4)GlcNAc(b1-3)]GalNAc
# Summary of the method: as §1
# Gal(b1-6)Gal = molecular target: Gal(b1-6)Gal
# Summary of the method: as §1
# Gal3S(b1-3)GlcNAc = molecular target: Gal3S(b1-3)GlcNAc
# Summary of the method: as §1
# Gal3S(b1-4)Glc = molecular target: Gal3S(b1-4)Glc
# Summary of the method: as §1
# Gal3S(b1-4)Glc6S = molecular target: Gal3S(b1-4)Glc6S
# Summary of the method: as §1
# Gal3S(b1-4)GlcNAc = molecular target: Gal3S(b1-4)GlcNAc
# Summary of the method: as §1
# Gal3S(b1-4)GlcNAc6S = molecular target: Gal3S(b1-4)GlcNAc6S
# Summary of the method: as §1
# [18] = molecular target: Gal3S(b1-4)[Fuc(a1-3)]GlcNAc6S
# Summary of the method: as §1
# GalNAc(a1-3)Gal = molecular target: GalNAc(a1-3)Gal
# Summary of the method: as §1
# GalNAc(b1-3)GalNAc = molecular target: GalNAc(b1-3)GalNAc
# Summary of the method: as §1
# GalNAc3S(b1-4)GlcNAc = molecular target: GalNAc3S(b1-4)GlcNAc
# Summary of the method: as §1
# Glc(b1-4)Glc = molecular target: Glc(b1-4)Glc
# Summary of the method: as §1
# [19] = molecular target: GlcNAc(a1-4)Gal(b1-3)GlcNAc
# Summary of the method: as §1
# [20] = molecular target: GlcNAc(b1-3)Gal(b1-4)GlcNAc(b1-3)Gal(b1-4)GlcNAc(b1-3)Gal(b1-4)GlcNAc(b1-2)[GlcNAc(b1-3)Gal(b1-4)GlcNAc(b1-3)Gal(b1-4)GlcNAc(b1-3)Gal(b1-4)GlcNAc(b1-6)]Man(a1-6)[GlcNAc(b1-3)Gal(b1-4)GlcNAc(b1-3)Gal(b1-4)GlcNAc(b1-3)Gal(b1-4)GlcNAc(b1-2)Man(a1-3)]Man(b1-4)GlcNAc(b1-4)[Fuc(a1-6)]GlcNAc
# Summary of the method: as §1
# [21] = molecular target: Man(a1-2)Man(a1-2)Man(a1-6)[Man(a1-3)]Man
# Summary of the method: as §1
# [22] = molecular target: Man(a1-2)Man(a1-3)[Man(a1-6)]Man(a1-6)[Man(a1-2)Man(a1-3)]Man(b1-4)GlcNAc(b1-4)GlcNAc
# Summary of the method: as §1
# [23] = molecular target: Neu5Ac(a2-3)Gal(b1-3)GalNAc(b1-4)[Neu5Ac(a2-8)Neu5Ac(a2-3)]Gal(b1-4)Glc
# Summary of the method: as §1
# [24] = molecular target: Neu5Ac(a2-3)Gal(b1-3)GlcNAc(b1-3)Gal(b1-3)GlcNAc
# Summary of the method: as §1
# [25] = molecular target: Neu5Ac(a2-3)Gal(b1-3)[GlcNAc(b1-6)]GalNAc
# Summary of the method: as §1
# [26] = molecular target: Neu5Ac(a2-3)Gal(b1-4)GlcNAc(b1-2)Man(a1-3)[Neu5Ac(a2-3)Gal(b1-4)GlcNAc(b1-2)Man(a1-6)]Man(b1-4)GlcNAc(b1-4)GlcNAc
# Summary of the method: as §1
# [27] = molecular target: Neu5Ac(a2-3)Gal(b1-4)GlcNAc(b1-3)Gal(b1-4)GlcNAc(b1-3)Gal(b1-4)GlcNAc
# Summary of the method: as §1
# [28] = molecular target: Neu5Ac(a2-3)Gal(b1-4)GlcNAc(b1-3)Gal(b1-4)GlcNAc(b1-3)[Neu5Ac(a2-3)Gal(b1-4)GlcNAc(b1-3)Gal(b1-4)GlcNAc(b1-6)]GalNAc
# Summary of the method: as §1
# [29] = molecular target: Neu5Ac(a2-3)Gal(b1-4)[Fuc(a1-3)]GlcNAc6S
# Summary of the method: as §1
# [30] = molecular target: Neu5Ac(a2-6)Gal(b1-4)GlcNAc(b1-3)Gal(b1-4)GlcNAc(b1-3)[Neu5Ac(a2-6)Gal(b1-4)GlcNAc(b1-3)Gal(b1-4)GlcNAc(b1-6)]GalNAc
# Summary of the method: as §1
# Neu5Ac(a2-6)GalNAc = molecular target: Neu5Ac(a2-6)GalNAc
# Summary of the method: as §1
# [31] = molecular target: Neu5Ac(a2-8)Neu5Ac(a2-3)Gal(b1-4)GlcNAc
# Summary of the method: as §1
# [32] = molecular target: Neu5Ac(a2-8)Neu5Ac(a2-8)Neu5Ac(a2-3)[GalNAc(b1-4)]Gal(b1-4)Glc
# Summary of the method: as §1
# [33] = molecular target: Neu5Gc(a2-3)Gal(b1-4)GlcNAc(b1-3)Gal(b1-4)GlcNAc(b1-2)Man(a1-3)[Neu5Gc(a2-3)Gal(b1-4)GlcNAc(b1-3)Gal(b1-4)GlcNAc(b1-2)Man(a1-6)]Man(b1-4)GlcNAc(b1-4)GlcNAc
# Summary of the method: as §1
# [34] = molecular target: Neu5Gc(a2-8)Neu5Gc(a2-3)Gal(b1-4)GlcNAc
# Summary of the method: as §1
# [35] = molecular target: Neu5Gc(a2-8)Neu5Gc(a2-3)Gal(b1-4)GlcNAc(b1-3)Gal(b1-4)GlcNAc
# Summary of the method: as §1
binder,measurement,setting,value
"MAA (Maackia amurensis), P0DKL3 (protein) MATSNSKPTQVLLATFLTFFFLLLNNVNSSDELSFTINNFVPNEADLLFQGEASVSSTGVLQLTRVENGQPQKYSVGRALYAAPVRIWDNTTGSVASFSTSFTFVVKAPNPDITSDGLAFYLAPPDSQIPSGSVSKYLGLFNNSNSDSSNQIVAVELDTYFAHSYDPWDPNYRHIGIDVNGIESIKTVQWDWINGGVAFATITYLAPNKTLIASLVYPSNQTTFSVAASVDLKEILPEWVRVGFSAATGYPTEVETHDVLSWSFTSTLEANCDAATENNVHIARYTA",glycan array binding signal (z-score),[1],-0.221
same,glycan array binding signal (z-score),[2],-0.262
same,glycan array binding signal (z-score),[3],-0.059
same,glycan array binding signal (z-score),[4],-0.191
same,glycan array binding signal (z-score),Fuc(a1-2)[Gal(a1-3)]Gal,-0.152
same,glycan array binding signal (z-score),[5],-0.153
same,glycan array binding signal (z-score),[6],-0.228
same,glycan array binding signal (z-score),[7],-0.128
same,glycan array binding signal (z-score),[8],-0.178
same,glycan array binding signal (z-score),[9],-0.094
same,glycan array binding signal (z-score),[10],-0.2
same,glycan array binding signal (z-score),[11],2.89
same,glycan array binding signal (z-score),[12],0.162
same,glycan array binding signal (z-score),Gal(a1-3)Gal(b1-4)GlcNAc,-0.243
same,glycan array binding signal (z-score),[13],-0.145
same,glycan array binding signal (z-score),[14],-0.219
same,glycan array binding signal (z-score),[15],-0.204
same,glycan array binding signal (z-score),[16],0.122
same,glycan array binding signal (z-score),[17],-0.204
same,glycan array binding signal (z-score),Gal(b1-6)Gal,-0.212
same,glycan array binding signal (z-score),Gal3S(b1-3)GlcNAc,1.5
same,glycan array binding signal (z-score),Gal3S(b1-4)Glc,5.2
same,glycan array binding signal (z-score),Gal3S(b1-4)Glc6S,6.87
same,glycan array binding signal (z-score),Gal3S(b1-4)GlcNAc,6.25
same,glycan array binding signal (z-score),Gal3S(b1-4)GlcNAc6S,4.71
same,glycan array binding signal (z-score),[18],7.75
same,glycan array binding signal (z-score),GalNAc(a1-3)Gal,-0.197
same,glycan array binding signal (z-score),GalNAc(b1-3)GalNAc,-0.186
same,glycan array binding signal (z-score),GalNAc3S(b1-4)GlcNAc,2.31
same,glycan array binding signal (z-score),Glc(b1-4)Glc,-0.161
same,glycan array binding signal (z-score),[19],-0.226
same,glycan array binding signal (z-score),[20],0.282
same,glycan array binding signal (z-score),[21],-0.236
same,glycan array binding signal (z-score),[22],-0.2
same,glycan array binding signal (z-score),[23],-0.163
same,glycan array binding signal (z-score),[24],-0.173
same,glycan array binding signal (z-score),[25],-0.229
same,glycan array binding signal (z-score),[26],1.17
same,glycan array binding signal (z-score),[27],1.27
same,glycan array binding signal (z-score),[28],1.22
same,glycan array binding signal (z-score),[29],-0.236
same,glycan array binding signal (z-score),[30],0.454
same,glycan array binding signal (z-score),Neu5Ac(a2-6)GalNAc,-0.257
same,glycan array binding signal (z-score),[31],0.479
same,glycan array binding signal (z-score),[32],-0.155
same,glycan array binding signal (z-score),[33],2.07
same,glycan array binding signal (z-score),[34],0.744
same,glycan array binding signal (z-score),[35],1.13
